Records with an inconclusive call do not appear. Active and inactive are the calls of the source. Rule for the calls: active = hit-call score of the fitted dose curve at least 0.9, where 1 is the maximum; inconclusive = response in the unintended direction; inactive = score below 0.9.
Assay: ACEA_ER_AUC_viability: ACEA Biosciences xCELLigence Real-Time Cell Analysis on Estrogen Receptor Agonism for Viability (AID 2283782);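 note: hit means loss of impedance signal meaning reduced cell growth or viability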
How it was run: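 Continuous-exposure impedance cell analysis uses T-47D cells in charcoal-stripped serum, eight 1:4 dilutions topping at 100 uM final, biological duplicate. Area under the growth curve at 80 h is fitted against DMSO baseline.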

Question: For COc1cc(C)ccc1C(C)C, which outcome is on record?
Answer: The outcome was “inactive”.

Question: For CC(=O)Oc1ccc(C)cc1, which outcome is on record?
Answer: The outcome was “inactive”.

Question: With CC(=O)OC1C2(C)CCC(C2)C1(C)C (stereo not given) as the compound, how does the outcome read?
Answer: Its outcome is “inactive”.

Question: Which outcome does the source give for CCCCCCCCO[C@@H]1O[C@H](CO)[C@@H](O)[C@H](O)[C@H]1O here?
Answer: Its outcome is “inactive”.

Question: With COC(=O)c1sccc1S(N)(=O)=O as the compound, how does the outcome read?
Answer: Its outcome is “inactive”.

Question: Which AC50 does the source give for CCCCCCCCCCCCCCCC[N+](C)(C)CC here?
Answer: Its AC50 is 12.3 µM (active).

Question: With C=CC(=O)NC(C)(C)CS(=O)(=O)O as the compound, how does the AC50 read?
Answer: Its AC50 is 11.2 µM (active).

Question: For CCCCCC(C)O (stereo not given), which outcome is on record?
Answer: The outcome was “inactive”.

Question: Which outcome does the source give for CCCCC(CC)CCC(CC(C)C)OS(=O)(=O)O (stereo not given) here?
Answer: The outcome was “inactive”.

Question: For CCN(Cc1cccc(S(=O)(=O)O)c1)c1ccc(C(=C2C=CC(=[N+](CC)Cc3cccc(S(=O)(=O)[O-])c3)C=C2)c2ccccc2)cc1, which outcome is on record?
Answer: Its outcome is “inactive”.

Question: Which outcome does the source give for CC(=O)CC(N)=O here?
Answer: The outcome was “inactive”.

Question: For c1ccc(-c2ccccn2)nc1, which AC50 is on record?
Answer: The AC50 was 34.1 µM (active).

Question: For CCO[Si](C)(OCC)OCC, which outcome is on record?
Answer: The outcome was “inactive”.

Question: Which outcome does the source give for COCCOCCOCCOCCOC here?
Answer: Its outcome is “inactive”.

Question: With CC1=NN(c2cc(S(=O)(=O)O)ccc2Cl)C(=O)C1N=Nc1ccccc1 (stereo not given) as the compound, how does the outcome read?
Answer: The outcome was “inactive”.

Question: With CCCCCCCCCCCCCOP(=O)(O)O as the compound, how does the AC50 read?
Answer: The AC50 was 48.7 µM (active).

Question: Which AC50 does the source give for CC(C)C(=O)C(C)C here?
Answer: Its AC50 is 19.7 µM (active).

Question: With CCC(C)C=O (stereo not given) as the compound, how does the AC50 read?
Answer: The AC50 was 39.7 µM (active).

Question: With CCN(CCC#N)c1ccc(N=Nc2c(Cl)cc([N+](=O)[O-])cc2Cl)cc1 as the compound, how does the outcome read?
Answer: Its outcome is “inactive”.

Question: With Cc1cccc(N)n1 as the compound, how does the outcome read?
Answer: The outcome was “inactive”.

Question: For CCCC(=O)OCc1ccccc1, which outcome is on record?
Answer: The outcome was “inactive”.

Question: Which outcome does the source give for OCCc1ccncc1 here?
Answer: Its outcome is “inactive”.

Question: With Nc1ccc(Cl)cc1Cl as the compound, how does the AC50 read?
Answer: The AC50 was 29.2 µM (active).

Question: Which outcome does the source give for CCCCCCCCc1ccc(Nc2ccc(CCCCCCCC)cc2)cc1 here?
Answer: Its outcome is “inactive”.

Question: For FC(F)(F)C(=NOCC1OCCO1)c1ccc(Cl)cc1, which AC50 is on record?
Answer: Its AC50 is 74.9 µM (active).

Question: Which outcome does the source give for Cc1ccc([N+](=O)[O-])cc1S(=O)(=O)O here?
Answer: The outcome was “inactive”.

Question: Which outcome does the source give for O=S(=O)(O)CC(O)CCl (stereo not given) here?
Answer: Its outcome is “inactive”.

Question: For C=CCCCCCCCCC(=O)OCCCC, which AC50 is on record?
Answer: Its AC50 is 50 µM (active).

Question: With COC(=O)c1c(C)cc(O)c(C)c1O as the compound, how does the outcome read?
Answer: Its outcome is “inactive”.

Question: Which outcome does the source give for CC(=O)OCCC1CCCCC1 here?
Answer: The outcome was “inactive”.

Question: Which outcome does the source give for CCCCCCCCCCOC(C)=O here?
Answer: Its outcome is “inactive”.

Question: With Cc1ccc(C(C)c2ccc(C)c(C)c2)cc1C as the compound, how does the AC50 read?
Answer: The AC50 was 50 µM (active).

Question: For O=S(=O)(O)c1ccccc1C=Cc1ccc(-c2ccc(C=Cc3ccccc3S(=O)(=O)O)cc2)cc1, which outcome is on record?
Answer: The outcome was “inactive”.

Question: With CC1=CC[C@H]2C[C@@H]1C2(C)C as the compound, how does the outcome read?
Answer: The outcome was “inactive”.

Question: For O=C1CCC(=O)N1Cl, which outcome is on record?
Answer: Its outcome is “inactive”.
